The results in this text go back to PubChem BioAssay.

Activity calls are given as the source filed them. Unless noted, the rule behind the calls is not given here.

Experiment [1] relates to Wnt5a (protein binding on small-molecule microarray). Description: Wnt5a binders on small-molecule microarray, primary screen, biophysical, 635/667 nm fluorescence (AID 1142).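 Note: fluorescence read at 667 nm with signal to noise per printed feature.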 Particulars: 635 nm fluorescence, higher = more signal.
Experiment [2] is described as follows: cell viability in Huh7 cells, primary screen, cytotoxicity control for HCV replication inhibitor project, CellTiter-Glo luminescence, basal, 48 h (AID 1143).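 Note: Huh7 hepatoma cells carrying a hepatitis C replication reporter with no stimulus; test concentration not given here.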 The conditions noted are these: Huh7 HCV replicon, higher = more signal, called active from +8 up or from −8 down.
The nature of experiment [3]: P. aeruginosa biofilm formation inhibitors, primary screen, PAO1 strain, BacTiter-Glo luminescence, LB-PBS (AID 1144). Particulars: 12 h, higher = more signal.
Experiment [4] in a line: CREB reporter modulators without forskolin, primary screen, cell-based, PC12, CRE-LacZ reporter, unstimulated (AID 1145). The conditions noted are these: no forskolin, luminescence, 4.5 h, higher = more signal, called active from +8 up or from −8 down.
The nature of experiment [5]: CREB reporter modulators under forskolin, primary screen, cell-based, PC12, CRE-LacZ reporter, forskolin-stimulated (AID 1146).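 Note: PC12 cells with 6xCRE LacZ reporter stimulated by forskolin 10 µM; beta-galactosidase reporter signal reflecting CREB driven transcription.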 Particulars: luminescence, 4.5 h, higher = more signal, called active from +8 up or from −8 down.
The target in experiment [6] is Streptavidin (Streptomyces avidinii) (UniProt P22629). Description: streptavidin binders on small-molecule microarray, primary screen, artefact control for SMM compound annotation, biophysical, 635/667 nm fluorescence (AID 1147).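 Note: signal reflects streptavidin binding to arrayed compounds as a control protein.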 The conditions noted are these: streptavidin binding, higher = more signal.
Experiment [7] can be described thus: small-molecule binders of probe aInhba, primary screen, biochemical, small-molecule microarray, 635/667 nm fluorescence (AID 1148).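 Note: score merges 667nm spot fluorescence with signal-to-noise for antibody binding to printed compounds.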 Particulars: higher = more signal.
Experiment [8] has as its target Torsin-1A (Homo sapiens) (UniProt O14656). As to the kind of experiment: torsin A binders from cell lysate, primary screen, small-molecule microarray, wild-type, 635/667 nm (AID 1149). Particulars: COS7 hTOR1A-WT lysate, 635 nm fluorescence, higher = more signal.
Experiment [9] shares this target. Description: small-molecule binders of mutant TOR1A in lysate, primary screen, cell lysate, small-molecule microarray, COS7 lysate, 635/667 nm fluorescence (AID 1150).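 Note: score pools 667 nm emission and signal to noise measuring lysate protein binding.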 The conditions noted are these: COS7 hTOR1A mutant lysate, 635 nm fluorescence, higher = more signal.
The test system of experiment [10] is Sonic hedgehog protein (Shh). As to the kind of experiment: small-molecule binders of Shh protein, primary screen, biochemical, small-molecule microarray, 635/667 nm fluorescence (AID 1151).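 Note: Shh protein binding to compounds spotted on small-molecule microarray slides; score combines spot fluorescence intensity with signal-to-noise across triplicate slides.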 Particulars: small-molecule microarray binding, 635 nm fluorescence; higher = more signal.
A short description of experiment [11]: E. coli DRC41 culture turbidity changes, primary screen, E. coli filamentation inducer project, strain DRC41, OD650, 48 h (AID 1152).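 Note: E. coli MC1000 strain DRC41 lacking acrAB efflux pump and sulA.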 Particulars: E. coli DRC41 (acrAB sulA), higher = more signal, called active from +8 up or from −8 down.
Experiment [12] can be described thus: small-molecule binders of probe aLefty1, primary screen, biochemical, small-molecule microarray, 635/667 nm fluorescence (AID 1153).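 Note: score merges spot fluorescence with signal-to-noise ratio from the scanned slide images.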 The conditions noted are these: higher = more signal.
Experiment [13] is described as follows: PSAC antagonists in infected red cells, primary screen, cell-based, P. falciparum Indochina, OD700, 1 h (AID 1154). Particulars: P. falciparum Indochina infected RBC osmotic lysis, higher = more signal, called active from +8 up or from −8 down.
A short description of experiment [14]: PSAC antagonists in infected red cells, primary screen, cell-based, P. falciparum Indochina, OD700, 2 h (AID 1155).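 Note: lysis reports solute entry through the parasite surface anion channel PSAC; channel blockers reduce lysis of infected cells.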 The conditions noted are these: P. falciparum Indochina infected erythrocytes, osmotic lysis OD700; higher = more signal, called active from +8 up or from −8 down.
Experiment [15] is described as follows: osmotic lysis modulators in infected erythrocytes, primary screen, PSAC antagonist project, cell-based, P. falciparum Indochina, OD700, 3 h (AID 1156). The conditions noted are these: higher = more signal, called active from +8 up or from −8 down.
Experiment [16] can be described thus: PSAC antagonists in infected red cells, primary screen, cell-based, P. falciparum Indochina, OD700, 18 h (AID 1157). Particulars: P. falciparum Indochina infected erythrocytes, osmotic lysis OD700, 18 h; higher = more signal, called active from +8 up or from −8 down.
The nature of experiment [17]: modulators of S6 phosphorylation in cells, primary screen, cell-based, A549, cytoblot, luminescence, serum-stimulated (AID 1158).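 Note: serum-stimulated A549 lung adenocarcinoma cells; signal is phosphorylated S6 detected by cytoblot immunostaining with HRP secondary.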 The conditions noted are these: A549 phospho-S6 cytoblot, 5 h, higher = more signal.
Experiment [18] addresses NADPH oxidase 2 (Homo sapiens) (UniProt P04839). As to the kind of experiment: NOX2-dependent H2O2 signal modulators, primary screen, NOX inhibitor project, cell-based, HEK293-NOX2, PMA-stimulated, Amplex Red fluorescence (AID 1159). Note: test concentration not given here. The conditions noted are these: 45 min, higher = more signal, called active from +8 up or from −8 down.
Experiment [19] concerns the target NADPH oxidase 4 (Homo sapiens) (UniProt Q9NPH5). As to the kind of experiment: NOX4-dependent H2O2 signal modulators, primary screen, NOX inhibitor project, cell-based, HEK293-NOX4, tetracycline-induced, Amplex Red fluorescence (AID 1160). The conditions noted are these: 45 min, higher = more signal, called active from +8 up or from −8 down.
For experiment [20], the target named is NADPH oxidase 5 (Homo sapiens) (UniProt Q96PH1). As to the kind of experiment: NOX5-dependent H2O2 signal modulators, primary screen, NOX inhibitor project, cell-based, HEK293-NOX5, Amplex Red fluorescence (AID 1161). The conditions noted are these: HEK293-NOX5, ionomycin, 45 min, higher = more signal.
NADPH oxidase 5 (Homo sapiens), sequence (Q96PH1 whole entry, looked up): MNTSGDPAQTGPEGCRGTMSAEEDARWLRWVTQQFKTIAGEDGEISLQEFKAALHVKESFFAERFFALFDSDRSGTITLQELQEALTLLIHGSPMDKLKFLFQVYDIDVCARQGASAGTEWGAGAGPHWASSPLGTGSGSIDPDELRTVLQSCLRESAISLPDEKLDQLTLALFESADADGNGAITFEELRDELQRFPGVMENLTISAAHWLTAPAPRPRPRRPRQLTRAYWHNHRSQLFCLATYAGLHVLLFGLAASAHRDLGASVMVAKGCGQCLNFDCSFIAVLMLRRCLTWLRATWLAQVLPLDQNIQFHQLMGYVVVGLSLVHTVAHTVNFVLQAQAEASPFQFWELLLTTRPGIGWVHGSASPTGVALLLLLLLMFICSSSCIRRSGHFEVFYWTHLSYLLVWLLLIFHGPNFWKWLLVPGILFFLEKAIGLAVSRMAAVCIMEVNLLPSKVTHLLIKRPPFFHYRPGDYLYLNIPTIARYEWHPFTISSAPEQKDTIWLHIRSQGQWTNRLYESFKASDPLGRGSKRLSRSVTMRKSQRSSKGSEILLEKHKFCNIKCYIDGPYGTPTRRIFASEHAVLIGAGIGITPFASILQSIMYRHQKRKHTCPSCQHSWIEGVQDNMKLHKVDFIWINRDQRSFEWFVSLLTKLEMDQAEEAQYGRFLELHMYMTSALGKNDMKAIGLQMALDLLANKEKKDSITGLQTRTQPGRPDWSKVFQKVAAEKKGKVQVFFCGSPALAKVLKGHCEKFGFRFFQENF

Streptavidin (Streptomyces avidinii), sequence (P22629 whole entry, looked up): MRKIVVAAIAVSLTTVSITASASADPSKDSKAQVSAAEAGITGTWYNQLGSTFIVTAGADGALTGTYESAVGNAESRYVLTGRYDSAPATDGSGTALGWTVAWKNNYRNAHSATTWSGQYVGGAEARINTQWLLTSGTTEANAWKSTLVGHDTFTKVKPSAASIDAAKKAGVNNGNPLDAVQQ
NADPH oxidase 4 (Homo sapiens), sequence (Q9NPH5 whole entry, looked up): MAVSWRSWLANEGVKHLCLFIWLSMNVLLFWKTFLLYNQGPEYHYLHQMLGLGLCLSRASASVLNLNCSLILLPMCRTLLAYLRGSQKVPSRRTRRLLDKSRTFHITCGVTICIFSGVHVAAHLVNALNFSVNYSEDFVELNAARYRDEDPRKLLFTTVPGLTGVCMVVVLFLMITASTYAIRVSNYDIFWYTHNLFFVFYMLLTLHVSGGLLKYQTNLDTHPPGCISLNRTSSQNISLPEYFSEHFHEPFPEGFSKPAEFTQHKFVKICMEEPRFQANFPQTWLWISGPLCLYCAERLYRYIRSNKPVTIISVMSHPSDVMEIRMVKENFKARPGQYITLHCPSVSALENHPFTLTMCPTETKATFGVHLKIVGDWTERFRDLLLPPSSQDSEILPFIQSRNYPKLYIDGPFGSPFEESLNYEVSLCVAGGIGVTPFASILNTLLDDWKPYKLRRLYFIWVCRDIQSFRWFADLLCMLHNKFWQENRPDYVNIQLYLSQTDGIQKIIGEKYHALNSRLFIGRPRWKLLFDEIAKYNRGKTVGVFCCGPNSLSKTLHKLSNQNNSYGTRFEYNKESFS
NADPH oxidase 2 (Homo sapiens), sequence (P04839 whole entry, looked up): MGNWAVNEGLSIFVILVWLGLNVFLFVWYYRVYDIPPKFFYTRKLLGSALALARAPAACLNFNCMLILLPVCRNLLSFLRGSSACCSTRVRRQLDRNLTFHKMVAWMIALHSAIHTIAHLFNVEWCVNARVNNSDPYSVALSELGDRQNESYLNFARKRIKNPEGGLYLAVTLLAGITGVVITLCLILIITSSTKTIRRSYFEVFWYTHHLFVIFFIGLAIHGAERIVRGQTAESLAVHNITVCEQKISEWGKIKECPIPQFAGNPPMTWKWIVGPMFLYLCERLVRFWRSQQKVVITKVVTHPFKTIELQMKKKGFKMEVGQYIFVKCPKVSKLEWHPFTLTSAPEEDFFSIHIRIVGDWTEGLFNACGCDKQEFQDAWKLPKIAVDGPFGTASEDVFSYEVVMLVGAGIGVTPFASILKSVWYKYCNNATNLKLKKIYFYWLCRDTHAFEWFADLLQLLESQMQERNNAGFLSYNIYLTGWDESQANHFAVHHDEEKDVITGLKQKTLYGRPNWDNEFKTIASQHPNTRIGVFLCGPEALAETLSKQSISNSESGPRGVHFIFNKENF
Torsin-1A (Homo sapiens), sequence (O14656 whole entry, looked up): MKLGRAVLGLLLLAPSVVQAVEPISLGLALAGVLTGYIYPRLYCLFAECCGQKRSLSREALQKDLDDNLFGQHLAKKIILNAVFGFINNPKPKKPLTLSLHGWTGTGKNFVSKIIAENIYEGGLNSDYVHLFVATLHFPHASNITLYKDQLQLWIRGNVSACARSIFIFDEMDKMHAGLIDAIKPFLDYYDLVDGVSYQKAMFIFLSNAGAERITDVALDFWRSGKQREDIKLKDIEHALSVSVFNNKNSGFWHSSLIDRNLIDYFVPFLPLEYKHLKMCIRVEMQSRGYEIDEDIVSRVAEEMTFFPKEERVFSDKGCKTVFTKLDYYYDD

Take `COC(=O)[C@H](C)NC(=O)CCC1CC(OC(=O)NCc2cccc3ccccc23)CC2(CCCC(COC(=O)NCc3cccc(C(F)(F)F)c3)O2)O1` (stereo not given in full): the composite z-score turned out to be 0.166 in experiment [1]; 0.925 in experiment [6]; 0.444 in experiment [7]; 0.241 in experiment [8]; 0.225 in experiment [9]; 1.04 in [10]. For the same compound, the composite z-score in [12] came out at 0.0794. The z-score was -1.33 (inactive) in experiment [2]; -1.07 (inactive) in [3]; -0.0755 (inactive) in experiment [4]; -0.213 (inactive) in experiment [5]; -0.356 (inactive) in experiment [11]; 1.35 (inactive) in [13]. The z-score in experiment [14] is -0.871 (inactive); in experiment [15], 0.339 (inactive); in experiment [16], -1.23 (inactive); in [17], 1.1; in experiment [18] it was 0.352 (inactive); in [19], -0.179 (inactive). The z-score in experiment [20] turned out to be 0.0278.
As for `COC(=O)[C@H](C)NC(=O)CCC1CC(OC(=O)NCc2ccc3c(c2)OCO3)CC2(CCCC(COC(=O)NCCc3ccc(Cl)cc3)O2)O1` (stereo not given in full), the composite z-score was -0.132 in experiment [1]; -0.334 in experiment [6]; -0.159 in experiment [7]; -0.157 in experiment [8]; 0.193 in experiment [9]; 0.579 in experiment [10]. This compound registered a composite z-score in experiment [12] of -0.101. For the same compound, the z-score is 0.173 (inactive) in experiment [2]; -0.0135 (inactive) in experiment [3]; -0.526 (inactive) in [4]; 0.336 (inactive) in experiment [5]; -0.51 (inactive) in experiment [11]; 2.17 (inactive) in [13]. Further, the z-score in experiment [14] is 0.223 (inactive); in experiment [15], 1.29 (inactive); in experiment [16], 0.272 (inactive); in experiment [17], 0.688; in experiment [18], 1.73 (inactive); in experiment [19], 0.148 (inactive). For the same compound, the z-score in experiment [20] came out at 0.879.
For the compound `COC(=O)[C@H](C)NC(=O)CCC1CC(OC(=O)NCc2cccc3ccccc23)CC2(CCCC(COC(=O)NCCC(C)C)O2)O1` (stereo not given in full), the composite z-score in experiment [1] was 0.0905; in [6], -0.224; in [7], -0.0695; in [8] it was 0.181; in experiment [9], 0.205; in experiment [10], 0.683. Moreover, the composite z-score in experiment [12] is 0.423. The z-score in experiment [2] was -0.842 (inactive); in [3], -0.386 (inactive); in experiment [4] it was -0.522 (inactive); in experiment [5], -0.135 (inactive); in [11], 0.782 (inactive); in [13], 6.93 (inactive). Also, the z-score was 0.663 (inactive) in [14]; -0.355 (inactive) in [15]; 0.197 (inactive) in experiment [16]; -0.463 in experiment [17]; 1.74 (inactive) in experiment [18]; 0.703 (inactive) in experiment [19]. Moreover, in experiment [20], the z-score is 1.52.
With `COc1ccc(O[C@H]2C=C[C@@H](c3ccccc3)O[C@@H]2COC(=O)CCC(C)=NOC[C@@H](O)COCc2ccco2)cc1`, the composite z-score in [1] is -1.31; in [6], -2.51; in experiment [7], -0.443; in [8], -6.12; in experiment [9], -2.73; in [10], -1.09. The compound further came in with a composite z-score in experiment [12] of -1.43. Moreover, the z-score in experiment [2] was -1.42 (inactive); in experiment [3], 0.104 (inactive); in [4] it was 3.94 (inactive); in experiment [5], -0.215 (inactive); in experiment [11], -1.45 (inactive); in experiment [13], 6.71 (inactive). Moreover, the z-score in [14] is -1.05 (inactive); in experiment [15] it was 0.382 (inactive); in [16] it was -2.06 (inactive); in [17], 1.18; in experiment [18] it was -3.53 (inactive); in experiment [19], -0.876 (inactive). The z-score in experiment [20] was -4.55.
Take `CCOC(=O)[C@H](Cc1ccccc1)NC(=O)CCC1CC(OC(=O)NCc2ccc3c(c2)OCO3)CC2(CCCC(COC(=O)NCCc3ccc(Cl)cc3)O2)O1` (stereo not given in full): the composite z-score was 0.0468 in experiment [1]; 1.14 in experiment [6]; -0.0221 in experiment [7]; 0.147 in experiment [8]; 0.214 in experiment [9]; 1.11 in experiment [10]. In experiment [12], this compound gave a composite z-score of -0.281. The z-score in [2] was -1.42 (inactive); in [3], -1.89 (inactive); in experiment [4], -0.0696 (inactive); in experiment [5] it was -0.71 (inactive); in [11] it was -0.393 (inactive); in experiment [13], 1.44 (inactive). Further, the z-score in [14] was -0.0302 (inactive); in [15], -0.249 (inactive); in experiment [16] it was -0.741 (inactive); in experiment [17] it was 1.51; in experiment [18], -0.194 (inactive); in experiment [19] it was 0.396 (inactive). For the same compound, in [20], the z-score came to 1.63.
On to `CC(C)[C@@H](OCc1ccccc1)[C@H](C)CON=C1[C@H]2CCn3c(=O)n(-c4ccccc4)c(=O)n3[C@H]2[C@H](O)[C@@H]2O[C@H]12`, for which the composite z-score in experiment [1] is 0.186; in experiment [6] it was 0.164; in experiment [7], -0.128; in [8] it was 0.0645; in experiment [9], 0.41; in [10] it was 0.89. The compound further came in with a composite z-score in experiment [12] of -0.186. The z-score was -0.367 (inactive) in experiment [2]; 1.21 (inactive) in [3]; -0.408 (inactive) in [4]; 1.2 (inactive) in experiment [5]; 0.352 (inactive) in experiment [11]; 0.509 (inactive) in [13]. Also, the z-score in [14] is -0.116 (inactive); in experiment [15] it was -0.171 (inactive); in experiment [16], 0.245 (inactive); in experiment [17], -0.952; in experiment [18] it was -0.662 (inactive); in experiment [19] it was 0.202 (inactive). For the same compound, the z-score in [20] was -0.851.
For the compound `COc1ccc(O[C@H]2C=C[C@@H](C#Cc3ccccc3)O[C@@H]2CO)cc1`, the composite z-score in experiment [1] was -0.0391; in experiment [6], 0.966; in experiment [7] it was -0.182; in [8], -0.0668; in [9] it was -0.0971; in experiment [10], 0.0864. The compound also yielded a composite z-score in [12] of 0.042. In addition, the z-score was -4.1 (inactive) in experiment [2]; 0.451 (inactive) in experiment [3]; 0.653 (inactive) in experiment [4]; -0.003 (inactive) in experiment [5]; 0.311 (inactive) in [11]; 2.26 (inactive) in experiment [13]. Moreover, the z-score in experiment [14] was 0.323 (inactive); in [15] it was -0.24 (inactive); in experiment [16] it was -0.144 (inactive); in experiment [17] it was 0.297; in [18], 1.33 (inactive); in experiment [19], -0.196 (inactive). In addition, the z-score in experiment [20] is -0.196.
With `CC(CCN1CCCc2nc(C)c(C)cc21)=NO[C@H](C)c1cn([C@H](CO)Cc2ccccc2)nn1`, the composite z-score in experiment [1] is 0.22; in experiment [6], -0.0592; in [7] it was 0.0487; in experiment [8], 1; in experiment [9] it was 0.25; in [10], 1.04. Besides, the composite z-score in experiment [12] was found to be 0.0402. Besides, the z-score in [2] was -0.535 (inactive); in [3], 0.13 (inactive); in [4], 2.77 (inactive); in experiment [5], -0.245 (inactive); in experiment [11], 0.115 (inactive); in experiment [13] it was 5.14 (inactive). Moreover, the z-score in experiment [14] is 0.985 (inactive); in experiment [15], 2.45 (inactive); in [16], 0.638 (inactive); in experiment [17], -0.0039; in experiment [18], -0.443 (inactive); in [19], -0.076 (inactive). Moreover, the z-score in [20] amounted to 0.863.
